# The supplement of paper PMC7393113
# ± gives the standard deviation of the averaged measurements.
# System: iBMDM (immortalised mouse bone-marrow-derived macrophages), LPS-stimulated
# Assay: mitochondrial superoxide (MitoSOX fluorescence) fold increase over unstimulated control; higher = more LPS-induced mitochondrial ROS (less inhibition)
# Conditions: inhibitor concentration: 500 nM; LPS: 100 ng/ml; time after LPS: 1 h
# Outline: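 Values are fold induction of mitochondrial superoxide relative to untreated macrophages, as a mean of replicates. Immortalised mouse bone-marrow-derived macrophages, seeded in triplicate in black 96-well plates, spent 20 h in phenol-red-free 1% FCS/DMEM before a 30 min pretreatment with kinase inhibitors (500 nM). After 10 min loading with 1 μM MitoSox, cells received LPS (100 ng/ml), and fluorescence (510/580 nm) was measured every 60 min for 4 h.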
row,Structure (SMILES),mitochondrial superoxide
1,Nc1ncnc2c1c(-c1cccc(OCc3ccccc3)c1)cn2C1CC(CN2CCC2)C1 (centres undefined),1.36 ± 0.069
2,COc1cc2ncnc(Nc3ccc(F)c(Cl)c3)c2cc1NC(=O)/C=C/CN1CCCCC1,1.22 ± 0.031
3,CCc1ccc(/C=C2/SC(=S)NC2=O)cc1,1.137 ± 0.0067
4,CC(C)c1cnn2c(NCc3ccccc3)cc(NCCCCCCN)nc12,1.16 ± 0.054
5,CNCc1ccc(-c2cc(-c3nc(-c4ccc(S(=O)(=O)C(C)C)cc4)cnc3N)on2)cc1,1.12 ± 0.068
6,C#Cc1cccc(Nc2ncnc3cc(OCCOC)c(OCCO)cc23)c1,1.16 ± 0.089
7,NC1(c2ccc(-c3nc4ccn5c(=O)[nH]nc5c4cc3-c3ccccc3)cc2)CCC1,1.26 ± 0.036
8,Cc1cc(Nc2ncc(Cl)c(Nc3ccccc3S(=O)(=O)C(C)C)n2)c(OC(C)C)cc1C1CCNCC1,1.2 ± 0.013
9,Cc1nc(Nc2ncc(C(=O)Nc3c(C)cccc3Cl)s2)cc(N2CCN(CCO)CC2)n1 [Dasatinib],1.51 ± 0.022
10,CC[C@@H]1C(=O)N(C)c2cnc(Nc3ccc(C(=O)NC4CCN(C)CC4)cc3OC)nc2N1C1CCCC1,1.14 ± 0.063
11,COc1ccc(Cl)cc1NC(=O)Nc1cc(C)nc2ccccc12,1.42 ± 0.05
12,"CC[C@H](Nc1ncnc2[nH]cnc12)c1nc2cccc(F)c2c(=O)n1-c1ccccc1 [CAL-101 (Idelalisib, GS-1101)]",1.34 ± 0.019
13,Oc1cccc(-c2nc(N3CCOCC3)c3oc4ncccc4c3n2)c1,1.61 ± 0.025
14,Clc1ccc(C2(c3ccc(-c4cn[nH]c4)cc3)CCNCC2)cc1,1.16 ± 0.065
15,CS(=O)(=O)c1ccc(-c2cnc(N)c(C(=O)Nc3ccccc3)n2)cc1,1.23 ± 0.053
16,O=C1c2ccc(Nc3ccc(F)cc3F)cc2CCc2ccc(OC[C@H](O)CO)cc21 [Skepinone-L],1.43 ± 0.05
17,Nc1ncnc2c1c(-c1cnc3[nH]ccc3c1)nn2C1CCCC1,1.34 ± 0.077
18,CO[C@H]1C[C@@H]2CC[C@@H](C)[C@@](O)(O2)C(=O)C(=O)N2CCCC[C@H]2C(=O)O[C@H]([C@H](C)C[C@@H]2CC[C@@H](O)[C@H](OC)C2)CC(=O)[C@H](C)/C=C(\C)[C@@H](O)[C@@H](OC)C(=O)[C@H](C)C[C@H](C)/C=C/C=C/C=C/1C [Rapamycin (Sirolimus)],1.7 ± 0.07
19,COc1cc(Nc2ncc(F)c(Nc3ccc4c(n3)NC(=O)C(C)(C)O4)n2)cc(OC)c1OC [R406 (free base)],1.23 ± 0.07

row,Structure (SMILES),mitochondrial superoxide
1,Cn1cnc2c(F)c(Nc3ccc(Br)cc3Cl)c(C(=O)NOCCO)cc21 [Selumetinib (AZD6244)],1.45 ± 0.037
2,COc1cc(N2CCC(N(C)C)CC2)ccc1Nc1ncc(Cl)c(Nc2ccccc2P(C)(C)=O)n1,1.15 ± 0.031
3,CN(C)C/C=C/C(=O)Nc1cc2c(Nc3ccc(F)c(Cl)c3)ncnc2cc1O[C@H]1CCOC1 [Afatinib (BIBW2992)],1.54 ± 0.068
4,CCC(=O)Nc1cccc(Oc2nc(Nc3ccc(N4CCN(C)CC4)cc3OC)ncc2Cl)c1,1.39 ± 0.084
5,Cc1cc(C(=O)NOCCO)c(Nc2ccc(I)cc2F)n(C)c1=O,1.05 ± 0.042
6,Cc1cc(C)nc(NS(=O)(=O)c2ccc(NC(=S)NC(=O)COc3ccc(Br)cc3Cl)cc2)n1,1.42 ± 0.087
7,"Cc1cc(Nc2cc(N3CCN(C)CC3)nc(Sc3ccc(NC(=O)C4CC4)cc3)n2)n[nH]1 [VX-680 (Tozasertib, MK-0457)]",1.55 ± 0.069
8,Cc1cc(C)c(/C=C2\C(=O)Nc3ccccc32)[nH]1 [Semaxanib (SU5416)],1.19 ± 0.012
9,Cc1cc(Nc2ncnc3ccc(-c4ccc(CNCCS(C)(=O)=O)o4)cc23)ccc1Oc1ccn2ncnc2c1 [HER2-Inhibitor-1],1.26 ± 0.072
10,NC1(C(=O)N[C@@H](CCO)c2ccc(Cl)cc2)CCN(c2ncnc3[nH]ccc23)CC1,1.38 ± 0.024
11,NC(=O)c1ccc(N(C(N)=O)c2c(F)cccc2F)nc1-c1ccc(F)cc1F,1.2 ± 0.026
12,C=CC(=O)Nc1cccc(Nc2nc(Nc3ccc(OCCOC)cc3)ncc2F)c1,1.17 ± 0.03
13,O=C(Nc1c[nH]nc1-c1nc2ccc(CN3CCOCC3)cc2[nH]1)NC1CC1,1.34 ± 0.02
14,COc1cc2/c(=N/c3ccc(Br)cc3F)nc[nH]c2cc1OCC1CCN(C)CC1 [Vandetanib (ZD6474)],1.57 ± 0.036
15,NC(=O)c1ncn([C@@H]2O[C@H](CO)[C@@H](O)[C@H]2O)c1N [Acadesine],1.108 ± 0.0017
16,COc1cc(CCc2cc(NC(=O)c3ccc(N4CC(C)NC(C)C4)cc3)n[nH]2)cc(OC)c1 (centres undefined),1.26 ± 0.04
17,N#C/C(=C(/N)Sc1ccc(N)cc1)c1ccccc1C(F)(F)F,1.35 ± 0.024
18,Nc1ccc(C(=O)Nc2cccc(-c3nc(N4CCOCC4)c4oc5ncccc5c4n3)c2)cn1,1.15 ± 0.037

# Same assay, conditions: inhibitor concentration: 500 nM; LPS: 100 ng/ml; time after LPS: 2 h
row,Structure (SMILES),mitochondrial superoxide
1,Nc1ncnc2c1c(-c1cccc(OCc3ccccc3)c1)cn2C1CC(CN2CCC2)C1 (centres undefined),1.48 ± 0.037
2,COc1cc2ncnc(Nc3ccc(F)c(Cl)c3)c2cc1NC(=O)/C=C/CN1CCCCC1,1.48 ± 0.045
3,CCc1ccc(/C=C2/SC(=S)NC2=O)cc1,1.22 ± 0.042
4,CC(C)c1cnn2c(NCc3ccccc3)cc(NCCCCCCN)nc12,1.25 ± 0.025
5,CNCc1ccc(-c2cc(-c3nc(-c4ccc(S(=O)(=O)C(C)C)cc4)cnc3N)on2)cc1,1.24 ± 0.057
6,C#Cc1cccc(Nc2ncnc3cc(OCCOC)c(OCCO)cc23)c1,1.2 ± 0.038
7,NC1(c2ccc(-c3nc4ccn5c(=O)[nH]nc5c4cc3-c3ccccc3)cc2)CCC1,1.34 ± 0.065
8,Cc1cc(Nc2ncc(Cl)c(Nc3ccccc3S(=O)(=O)C(C)C)n2)c(OC(C)C)cc1C1CCNCC1,1.32 ± 0.033
9,Cc1nc(Nc2ncc(C(=O)Nc3c(C)cccc3Cl)s2)cc(N2CCN(CCO)CC2)n1 [Dasatinib],1.61 ± 0.069
10,CC[C@@H]1C(=O)N(C)c2cnc(Nc3ccc(C(=O)NC4CCN(C)CC4)cc3OC)nc2N1C1CCCC1,1.19 ± 0.038
11,COc1ccc(Cl)cc1NC(=O)Nc1cc(C)nc2ccccc12,1.55 ± 0.055
12,"CC[C@H](Nc1ncnc2[nH]cnc12)c1nc2cccc(F)c2c(=O)n1-c1ccccc1 [CAL-101 (Idelalisib, GS-1101)]",1.4 ± 0.06
13,Oc1cccc(-c2nc(N3CCOCC3)c3oc4ncccc4c3n2)c1,1.62 ± 0.03
14,Clc1ccc(C2(c3ccc(-c4cn[nH]c4)cc3)CCNCC2)cc1,1.21 ± 0.061
15,CS(=O)(=O)c1ccc(-c2cnc(N)c(C(=O)Nc3ccccc3)n2)cc1,1.46 ± 0.052
16,O=C1c2ccc(Nc3ccc(F)cc3F)cc2CCc2ccc(OC[C@H](O)CO)cc21 [Skepinone-L],1.41 ± 0.05
17,Nc1ncnc2c1c(-c1cnc3[nH]ccc3c1)nn2C1CCCC1,1.41 ± 0.079
18,CO[C@H]1C[C@@H]2CC[C@@H](C)[C@@](O)(O2)C(=O)C(=O)N2CCCC[C@H]2C(=O)O[C@H]([C@H](C)C[C@@H]2CC[C@@H](O)[C@H](OC)C2)CC(=O)[C@H](C)/C=C(\C)[C@@H](O)[C@@H](OC)C(=O)[C@H](C)C[C@H](C)/C=C/C=C/C=C/1C [Rapamycin (Sirolimus)],1.7 ± 0.094
19,COc1cc(Nc2ncc(F)c(Nc3ccc4c(n3)NC(=O)C(C)(C)O4)n2)cc(OC)c1OC [R406 (free base)],1.32 ± 0.041

row,Structure (SMILES),mitochondrial superoxide
1,Cn1cnc2c(F)c(Nc3ccc(Br)cc3Cl)c(C(=O)NOCCO)cc21 [Selumetinib (AZD6244)],1.51 ± 0.031
2,COc1cc(N2CCC(N(C)C)CC2)ccc1Nc1ncc(Cl)c(Nc2ccccc2P(C)(C)=O)n1,1.27 ± 0.11
3,CN(C)C/C=C/C(=O)Nc1cc2c(Nc3ccc(F)c(Cl)c3)ncnc2cc1O[C@H]1CCOC1 [Afatinib (BIBW2992)],1.6 ± 0.047
4,CCC(=O)Nc1cccc(Oc2nc(Nc3ccc(N4CCN(C)CC4)cc3OC)ncc2Cl)c1,1.51 ± 0.091
5,Cc1cc(C(=O)NOCCO)c(Nc2ccc(I)cc2F)n(C)c1=O,1.25 ± 0.092
6,Cc1cc(C)nc(NS(=O)(=O)c2ccc(NC(=S)NC(=O)COc3ccc(Br)cc3Cl)cc2)n1,1.45 ± 0.1
7,"Cc1cc(Nc2cc(N3CCN(C)CC3)nc(Sc3ccc(NC(=O)C4CC4)cc3)n2)n[nH]1 [VX-680 (Tozasertib, MK-0457)]",1.64 ± 0.051
8,Cc1cc(C)c(/C=C2\C(=O)Nc3ccccc32)[nH]1 [Semaxanib (SU5416)],1.22 ± 0.029
9,Cc1cc(Nc2ncnc3ccc(-c4ccc(CNCCS(C)(=O)=O)o4)cc23)ccc1Oc1ccn2ncnc2c1 [HER2-Inhibitor-1],1.34 ± 0.074
10,NC1(C(=O)N[C@@H](CCO)c2ccc(Cl)cc2)CCN(c2ncnc3[nH]ccc23)CC1,1.54 ± 0.046
11,NC(=O)c1ccc(N(C(N)=O)c2c(F)cccc2F)nc1-c1ccc(F)cc1F,1.27 ± 0.087
12,C=CC(=O)Nc1cccc(Nc2nc(Nc3ccc(OCCOC)cc3)ncc2F)c1,1.24 ± 0.072
13,O=C(Nc1c[nH]nc1-c1nc2ccc(CN3CCOCC3)cc2[nH]1)NC1CC1,1.42 ± 0.033
14,COc1cc2/c(=N/c3ccc(Br)cc3F)nc[nH]c2cc1OCC1CCN(C)CC1 [Vandetanib (ZD6474)],1.63 ± 0.054
15,NC(=O)c1ncn([C@@H]2O[C@H](CO)[C@@H](O)[C@H]2O)c1N [Acadesine],1.2 ± 0.043
16,COc1cc(CCc2cc(NC(=O)c3ccc(N4CC(C)NC(C)C4)cc3)n[nH]2)cc(OC)c1 (centres undefined),1.42 ± 0.032
17,N#C/C(=C(/N)Sc1ccc(N)cc1)c1ccccc1C(F)(F)F,1.42 ± 0.092
18,Nc1ccc(C(=O)Nc2cccc(-c3nc(N4CCOCC4)c4oc5ncccc5c4n3)c2)cn1,1.23 ± 0.053
